Compounds with a hit are over-represented: about 9.4% of the library has one in this group of screens.
Pf growth 48h: Primary qHTS for delayed death inhibitors of the malarial parasite plastid, 48 hour incubation | P. falciparum luciferase growth in erythrocytes, 48 h | Potency, µM (titrated, usually from 28.7 µM), for the others: at the highest dose activity change, negative = inhibition, actives largely listed as inhibitors | 310,000 compounds, 5.9% hits; note: % is set by controls: 0 for no effect and ±100 for the full control effect
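Read-out is firefly luciferase luminescence from an integrated reporter in P. falciparum, so falling signal marks reduced parasite growth. Infected erythrocytes were at 2% hematocrit and 0.1% parasitemia (final) in Albumax-supplemented RPMI 1640.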
Pf growth 96h: Primary qHTS for delayed death inhibitors of the malarial parasite plastid, 96 hour incubation. AID 504834, 2011. Potency, µM (highest dose often 28.7 µM), for inactives: at the highest dose activity change, negative = inhibition, actives largely listed as inhibitors. P. falciparum luciferase reporter growth, 96 h. 320,000 compounds, 6.9% hits; note: % is set by controls: 0 for no effect and ±100 for the full control effect
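Plates of compound plus infected erythrocytes (2% hematocrit, 0.05% parasitemia final) incubate 96 hours, 37 C, 5% CO2. Detection reagent added; reduced luminescence from the parasites' luciferase reporter flags inhibition.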
SARS PLpro yeast: qHTS of Yeast-based Assay for SARS-CoV PLP. Potency, µM (titrated, usually from 32.9 µM), for inactives: top-dose activity, positive = growth rescue, hits mostly activators. 330,000 compounds, 0.19% hits. S. cerevisiae expressing SARS-CoV PLpro, growth rescue; calls by dose curve; note: 0% is about no effect; nearly all actives have a fitted effect of over 55% in size
AMA1 RON2 block: qHTS for Inhibitors of AMA1-RON; Towards Development of Antimalarial Drug Lead: Primary Screen; AlphaScreen AMA1-biotinylated RON2 peptide binding; AID 720542, 2013; Plasmodium falciparum AMA1 (3D7) - RON2 peptide interaction; Potency, µM (top dose mostly 58.2 µM), inactives show top-dose activity change, negative = inhibition, actives largely listed as inhibitors; 360,000 compounds, 0.2% hits;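 note: 0% = vehicle wells and -100% = peptide control; nearly all actives have a fitted effect of over 45% in size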
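AMA1 (3D7) with his tag at 25 nM final met compounds first, then biotinylated RON2 peptide at 25 nM; detection used donor plus acceptor beads, 10 µg/mL apiece, read by AlphaScreen after 30 min at room temperature.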
Starred values were filed as active, the others as inactive; [ ] = dose if it differs, or a comment. Unless noted, calls come from the whole dose curve; as a rule, active = well fitted curve in the direction sought with a large enough effect; inconclusive = small, poorly fitted or top-dose-only effect, or another doubt; inactive = no such curve, though single readings can be large; an effect the other way counts as inactive or inconclusive. Potency is the fitted concentration of half-maximal effect.

Results for O=C(COc1ccccc1Cl)OCC(=O)N1CCN(S(=O)(=O)c2ccccc2)CC1 ?
Pf growth 48h: 10%; Pf growth 96h: 18%; SARS PLpro yeast: -2%; AMA1 RON2 block: 53%

What do the screens show for `COc1ccccc1-c1ccc2nnc(SCC(=O)N3CCCC3)n2n1`?
Pf growth 48h: inconclusive; Pf growth 96h: inconclusive; SARS PLpro yeast: -1%; AMA1 RON2 block: -18%

Results for CN(CC(=O)Nc1c(Cl)cccc1Cl)C(=O)c1ccccc1SCC(=O)N1CCCC1 ?
Pf growth 48h: 3%; Pf growth 96h: inconclusive; SARS PLpro yeast: 10%; AMA1 RON2 block: 70%

What do the screens show for `CN(C)c1nc(NCc2ccccc2)nc(SCC(=O)Nc2ccc(Cl)c(Cl)c2)n1`?
Pf growth 48h: 10µM*; Pf growth 96h: 12µM*; SARS PLpro yeast: -6%; AMA1 RON2 block: -4%

What do the screens show for `O=C(O)C(c1ccccc1)N1C(=O)/C(=C/c2cccs2)SC1=S` (configuration not stated)?
Pf growth 48h: inconclusive; Pf growth 96h: 40%; SARS PLpro yeast: -1%; AMA1 RON2 block: -11%

What do the screens show for `Cc1ccc(Nc2nnc(SCc3nc4ccccc4c(=O)[nH]3)s2)cc1`?
Pf growth 48h: -9%; Pf growth 96h: inconclusive; SARS PLpro yeast: 1%; AMA1 RON2 block: -14%

What do the screens show for `Cc1ccc2c(c1)N(CC(=O)NC1CCCc3ccccc31)C(=O)CO2` (configuration not stated)?
Pf growth 48h: 8%; Pf growth 96h: -3%; SARS PLpro yeast: 7%; AMA1 RON2 block: -7%

What do the screens show for `O=C1CSC(=Nc2cccc(C(=O)O)c2)N1`?
Pf growth 48h: 46%; Pf growth 96h: inconclusive; SARS PLpro yeast: 3%; AMA1 RON2 block: 17%

What do the screens show for `Cn1c(C(=O)N2CCN(c3ccc(Cl)cc3)CC2)cc2c(=O)[nH]c3ccccc3c21`?
Pf growth 48h: inconclusive; Pf growth 96h: -17%; SARS PLpro yeast: 1%; AMA1 RON2 block: 7%

What do the screens show for `COC(=O)c1sc2ccccc2c1NC(=O)c1ccc(S(=O)(=O)N2CC(C)CC(C)C2)cc1` (configuration not stated)?
Pf growth 48h: -10%; Pf growth 96h: -15%; SARS PLpro yeast: -12%; AMA1 RON2 block: -3%

How did CCCN1CCN(CC(=O)Nc2cc(OCC)ccc2OCC)CC1 do in these assays?
Pf growth 48h: -1%[0.00184 µM]; Pf growth 96h: -10%; SARS PLpro yeast: 0%; AMA1 RON2 block: inconclusive

What do the screens show for `COc1ccc(NC(=O)CCn2c(=O)c3cccn3c3ccccc32)cc1`?
Pf growth 48h: -11%; Pf growth 96h: inconclusive; SARS PLpro yeast: -1%; AMA1 RON2 block: 1%

Results for COc1cc(CN(C)c2ncnc3sccc23)ccc1OC(F)F ?
Pf growth 48h: inconclusive; Pf growth 96h: 13µM*; SARS PLpro yeast: 0%; AMA1 RON2 block: 19%

How did CCOCc1cc(CN2CCC(CCC(=O)NC3CC3)CC2)ccc1OC do in these assays?
Pf growth 48h: 3%; Pf growth 96h: 9.3µM*; SARS PLpro yeast: 0%; AMA1 RON2 block: 16%

Results for CCN(CC)c1ccc(Nc2cc3n(c(=O)n2)CCc2cc(OC)c(OC)cc2-3)cc1 ?
Pf growth 48h: inconclusive; Pf growth 96h: 10µM*; SARS PLpro yeast: 1%; AMA1 RON2 block: inconclusive

Results for COC(=O)CCC(=O)OC1(C)C(=O)C=C2C=C(C3CC3)N(CC(C)C)C=C2C1=O (configuration not stated) ?
Pf growth 48h: 2.9µM*; Pf growth 96h: 1.9µM*; SARS PLpro yeast: 1%

What do the screens show for `CCc1ccccc1NS(=O)(=O)c1ccc2[nH]cc(C(=O)NCC3CCCO3)c(=O)c2c1` (configuration not stated)?
SARS PLpro yeast: 3%; AMA1 RON2 block: -2%

Results for COc1ccc(NC(=O)CSCc2ccc(C)cc2)cc1 ?
Pf growth 48h: 5%; Pf growth 96h: 23%; SARS PLpro yeast: -1%; AMA1 RON2 block: -23%

What do the screens show for `Cc1ccc(CNC(=O)c2cc3c(=O)n4ccccc4nc3n(Cc3ccco3)c2=N)cc1`?
Pf growth 48h: inconclusive; SARS PLpro yeast: -2%; AMA1 RON2 block: -2%

What do the screens show for `CC(C)Oc1ccc(S(=O)(=O)N2CCCCC2)cc1NC(=O)C1=COCCO1`?
Pf growth 48h: inconclusive; Pf growth 96h: 8.3µM*; SARS PLpro yeast: 1%; AMA1 RON2 block: 13%

How did N=c1c(C(=O)NCc2ccco2)cc2c(=O)n3ccccc3nc2n1Cc1ccc(Cl)cc1 do in these assays?
Pf growth 48h: 10µM*; Pf growth 96h: 2.3µM*; SARS PLpro yeast: 4%; AMA1 RON2 block: 4%

What do the screens show for `N=C(N)SCc1ccccn1`?
Pf growth 48h: inconclusive; Pf growth 96h: 0%; SARS PLpro yeast: 12%; AMA1 RON2 block: 0%

Results for COc1ccc(NC(=O)CN(C)C(=O)c2ccc3ccccc3c2)cc1 ?
Pf growth 48h: 21%; Pf growth 96h: 72%; SARS PLpro yeast: 4%; AMA1 RON2 block: 14%

Results for COc1ccc(NC(=O)CN(C)C(=O)c2cn(-c3ccccc3)nc2-c2ccc(F)cc2)cc1 ?
Pf growth 48h: 12µM*; Pf growth 96h: inconclusive; SARS PLpro yeast: 6%; AMA1 RON2 block: 43%

What do the screens show for `Cc1ccc(-c2cn3cccnc3n2)cc1NC(=O)c1c(-c2ccccc2Cl)noc1C`?
Pf growth 48h: inconclusive; Pf growth 96h: 37%; SARS PLpro yeast: 0%; AMA1 RON2 block: -1%

How did NC(=O)N/N=C/c1cccc(OCc2ccc(F)cc2)c1 do in these assays?
Pf growth 48h: 21%; Pf growth 96h: 26%; SARS PLpro yeast: -1%; AMA1 RON2 block: 0%

What do the screens show for `CCN(CC)c1cc(C)c(C#N)c2nc3ccccc3n12`?
Pf growth 48h: 5.9µM*; Pf growth 96h: inconclusive; SARS PLpro yeast: 0%; AMA1 RON2 block: 19%

What do the screens show for `CCc1cccc(NC(=O)CCCn2nc(CC)n3c(cc4occc43)c2=O)c1`?
Pf growth 48h: inconclusive; Pf growth 96h: 12µM*; SARS PLpro yeast: -4%; AMA1 RON2 block: -6%

What do the screens show for `COc1cccc(NC(=O)CN(C)CC(=O)c2c(C)[nH]c3ccccc23)c1`?
Pf growth 48h: inconclusive; Pf growth 96h: 12µM*; SARS PLpro yeast: 3%; AMA1 RON2 block: 3%

Results for COC(=O)Nc1cc([N+](=O)[O-])ccc1OC ?
Pf growth 48h: 28%; Pf growth 96h: inconclusive; SARS PLpro yeast: -2%; AMA1 RON2 block: 2%[2.32 µM]

Results for FC(F)(F)c1cc(-c2ccccc2)nc(NCc2cccnc2)n1 ?
Pf growth 48h: 3.7µM*; Pf growth 96h: inconclusive; SARS PLpro yeast: -11%; AMA1 RON2 block: 0%

Results for COc1ccc(S(=O)(=O)N(C(C)=O)c2ccc(OC(C)=O)c3ccccc23)cc1[N+](=O)[O-] ?
Pf growth 48h: 6.6µM*; Pf growth 96h: -3%; SARS PLpro yeast: -5%; AMA1 RON2 block: -11%

What do the screens show for `O=C1C(c2ccccc2)=[N+]([O-])c2ccccc21`?
Pf growth 48h: 0.66µM*; Pf growth 96h: 0.37µM*; SARS PLpro yeast: 1%; AMA1 RON2 block: 13µM*

Results for CCOC(=O)N1CCC(N2CCN(S(=O)(=O)c3ccc4ccccc4c3)CC2)CC1 ?
Pf growth 96h: 12µM*; SARS PLpro yeast: -8%; AMA1 RON2 block: inconclusive

Compound activity as filed in PubChem BioAssay.
